High-throughput results from PubChem.
D1 potentiator = Potentiators of Human D1 Dopamine Receptor: qHTS; D(1A) dopamine receptor (Homo sapiens), P21728; HEK293 TREx D1 cells, calcium flux, dopamine EC20 potentiation; potentiation, % at 10 µM; 0.036% of 360,000 active; AID 504651, 2011; in the data active means potentiation above about 30%; further: 0% is about no effect
Target sequence (P21728 whole entry, looked up): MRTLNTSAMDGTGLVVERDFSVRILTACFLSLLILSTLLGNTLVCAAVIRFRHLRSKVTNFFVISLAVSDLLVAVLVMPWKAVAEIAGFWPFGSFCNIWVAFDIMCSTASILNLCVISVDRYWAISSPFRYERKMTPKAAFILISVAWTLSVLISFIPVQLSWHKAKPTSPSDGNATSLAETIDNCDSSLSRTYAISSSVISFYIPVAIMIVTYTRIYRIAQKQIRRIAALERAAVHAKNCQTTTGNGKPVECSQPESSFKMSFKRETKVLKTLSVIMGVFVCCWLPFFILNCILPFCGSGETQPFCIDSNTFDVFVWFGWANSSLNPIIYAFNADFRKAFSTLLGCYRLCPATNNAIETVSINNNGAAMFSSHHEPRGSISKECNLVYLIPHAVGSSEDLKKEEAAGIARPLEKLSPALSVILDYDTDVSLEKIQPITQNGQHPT
D1 agonist = Allosteric Agonists of the Human D1 Dopamine Receptor: qHTS | activation, % at 2 µM | AID 504660, 2011 | 1% of 360,000 active | HEK293 T-REx D1 cells, calcium flux, agonist mode | D(1A) dopamine receptor (Homo sapiens), P21728; further: 0% is about no effect
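Agonism was scored from calcium flux recorded over 180 s (1 read/s) after pintool compound addition, following a 10-cycle baseline. Cells were inducible force-coupled HEK293 TREx D1, plated overnight at 30 C and loaded with no-wash calcium dye.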
D1 antag = Antagonist of Human D 1 Dopamine Receptor: qHTS. D(1A) dopamine receptor (Homo sapiens), P21728. HEK293 TREx D1 cells, calcium flux, dopamine EC80; active compounds read low. activity change, negative = inhibition, % at 10 µM. 3.2% of 360,000 active. AID 504652, 2011; in the data active means activity change below about -30%; further: on the % scale 0 is the no-effect control and ±100 the full control effect
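Using tetracycline-induced force-coupled D1 Hek293 cells and a calcium dye, signals were followed for 180 s after compound, then for 180 s after EC80 dopamine, to detect inhibitors.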
TRHR agonist = qHTS for Small Molecule Agonists and Allosteric Enhancers of Human TRH Receptor: Primary Screen for Agonists; Thyrotropin-releasing hormone receptor (Homo sapiens), P34981; TRHR cells, calcium flux fluo-8, FDSS agonist mode; activation, % at 2 µM; 0.18% of 360,000 active; further: 0% is about no effect
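Read-out: compound-evoked intracellular calcium rise in TRHR cells, fluo-8 dye, kinetic FDSS fluorescence at 1 s/cycle following a 10-cycle baseline. Cells cultured overnight before dye loading (30 min–1.5 h, RT).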
TRHR PAM = qHTS for Small Molecule Agonists and Allosteric Enhancers of Human TRH Receptor: Primary Screen for Enhancers. Thyrotropin-releasing hormone receptor (Homo sapiens), P34981. TRHR cells, fluo-8 calcium fluorescence, EC20 TRH enhancement. enhancement, % at 2 µM. 0.66% of 360,000 active; in the data active means enhancement above about 30%; further: 0% is about no effect
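Enhancer read-out: after compound pinning and an initial kinetic agonist-mode read, an EC20 of TRH (10 nM final) was injected and fluo-8 calcium signal (Ex 480/Em 530) followed at 1 s/cycle for 100 cycles in TRHR-expressing cells.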
Active calls of the source: *; ! = repeats disagree. In the library only some 4.7% were active in any assay of this set; here they are far more common. Unless noted, no stated cut-off is given here; in the data, active means activation above about 30%; inactive means the rest.

SMILES | D1 potentiator | D1 agonist | D1 antag | TRHR agonist | TRHR PAM
CC(C)[C@H](NS(=O)(=O)c1cccc(C(F)(F)F)c1)C(=O)OCC(N)=O | 4.7 | 1.9 | 0.3 | 2.2 | 39.1*
COc1ccccc1Cn1c(-c2ccccc2OC)nc2ccccc21 | 0.7 | -1.0 | 6.6 | -0.5 | 37.3*
CCN(CC)S(=O)(=O)c1cccc(-c2nnc(SCCCC(=O)c3ccccc3)o2)c1 | 4.0 | 16.9 | 18.3 | 1.0 | 6.7
Cc1ccccc1NCC(=O)N/N=C/c1ccc([N+](=O)[O-])cc1 | -0.2 | 3.5 | -43.2* | -0.5 | 16.6
CCOC(=O)N1CCC(N2Cc3cccc(C(=O)Nc4ccc(CC)cc4)c3C2=O)CC1 | -1.4 | 1.1 | -2.5 | 0.8 | 3.4
O=C1C(C=NCCCN2CCOCC2)=C(O)c2ccccc21 | -8.1 | 1.6 | -36.9* | 0.1 | 0.7
FC(F)(F)C(F)(F)C(F)(F)c1nnc2ccc(N3CCOCC3)nn12 | -5.5 | 1.6 | -73.3* | -0.1 | 4.2
CCOC(=O)/C=C1\NC(C)(C)Cc2cc(OC)c(O)cc21 | -2.3 | 2.9 | -8.8 | -1.3 | 1.5
CS(=O)(=O)N1CCC(n2c(C(F)(F)F)nc3cccnc32)CC1 | 2.6 | 1.1 | 15.1 | 0.1 | -7.7
Cc1cc(C)cc(C(=O)Nc2c(C(=O)Nc3ccccc3F)oc3ccccc23)c1 | -0.7 | -2.3 | 7.7 | -1.5 | 1.5
Cc1cc(-c2ccc(S(=O)(=O)Nc3ccccc3F)s2)on1 | -2.2 | 5.1 | -22.7 | 0.1 | -3.5
CC1=NOC(=O)/C1=C\c1ccc(-c2cccc(Cl)c2)o1 | -3.6 | 0.6 | -51.4* | 2.0 | -13.9
COc1cc(N2CCCC2)c(OC)cc1/C=C(/C#N)c1cccc(F)c1 | -3.9 | 55.8* | 2.5 | 16.4 | -1.0
Cc1cccc(N(CC(=O)NCCSCc2cccc(Cl)c2)S(=O)(=O)c2ccccc2)c1C | -0.6 | 30.9* | -11.7 | 3.5 | -16.4
Cc1ccc(C)n1CCN1CCN(CC(=O)Nc2cc(C(F)(F)F)ccc2Cl)CC1 | -4.0 | -0.2 | -0.1 | 0.0 | 55.1*
COc1cc(C2C(=O)N(C3CCCCCC3)CC(=O)N2Cc2ccccc2)ccc1OC(C)C (configuration not stated) | 0.8 | -1.6 | -13.3 | -0.9 | 6.1
CCNC(=S)N(Cc1ccccc1)Cc1nc2ccccc2c(=O)[nH]1 | -12.0 | 6.0 | -30.6* | -0.5 | -6.9
CCCOc1cccc(C2/C(=C(/O)c3ccc(F)cc3)C(=O)C(=O)N2CCN(C)C)c1 (configuration not stated) | -2.6 | 3.0 | 1.0 | 0.4 | -1.5
Cc1nc2ccccc2n1CCOc1ccc(F)cc1 | -16.4 | 7.4 | -30.0 | -0.4 | 8.9
O=C1OC(C(=O)Nc2nccs2)Cc2ccccc21 (configuration not stated) | 1.2 | 0.8 | -39.6* | 0.8 | -5.3
CC(=O)N1CCCC1c1nc2ccccc2n1Cc1ccccc1Cl (configuration not stated) | -1.3 | -0.1 | 2.4 | -0.4 | -1.3
O=C(CCc1ccccc1)N/N=C\c1cc2c(cc1Br)OCO2 | -7.5 | 5.3 | -31.4* | -1.0 | 18.4
CC(=O)NC(=S)Nc1ccc(S(=O)(=O)N(C)Cc2ccccc2)cc1 | -8.2 | 18.8 | -31.3* | -0.9 | 12.6
CC(C)c1ccc(NC(=O)c2cc3c(=O)oc4ccccc4c3s2)cc1 | 0.8 | 0.4 | 6.7 | 0.1 | 5.2
O=C(N/N=C/c1ccco1)c1cc(-c2ccc3ccccc3c2)n[nH]1 | 43.0* | 0.4 | 0.2 | 0.1 | -1.3
SMILES | D1 potentiator | D1 agonist | D1 antag | TRHR agonist | TRHR PAM
CCOC(=O)c1ccc(NCc2ccc(N(C)C)cc2)cc1 | -11.2 | 5.3 | -35.4* | -1.6 | 4.3
Cc1nc(-c2ccccc2)sc1C(=O)CSc1ccc(Cl)cc1 | -1.8 | 9.6 | -3.8 | 0.9 | -2.6
COc1ccccc1Nc1c2c(nc3ccc(NC(=O)c4cccc(F)c4)cc13)CCCC2 | 5.2 | 1.6 | 14.7 | -2.0 | -2.5
CCN1CCN(C(=O)c2ccc3c(c2)N(Cc2c(F)cccc2Cl)C(=O)c2ccccc2S3)CC1 | 10.3 | 6.7 | -2.9 | 0.2 | -6.9
COc1cccc(CNC(=O)c2ccc(CS(=O)Cc3ccc(Cl)cc3)o2)c1 (configuration not stated) | -4.8 | 1.8 | -12.1 | 0.0 | 0.2
CN1CCN(C(=O)c2cc(Cl)ccc2NC(=O)c2ccc(Cl)cc2Cl)CC1 | -6.2 | -0.5 | -30.5* | 0.1 | 2.8
C[C@]12CCC(=O)C=C1C=C[C@@H]1[C@@H]2CC[C@@]2(C)[C@H]1CC[C@@]21CCC(=O)O1 | -6.3 | 1.9 | -34.0* | 0.2 | -6.2
COc1ccccc1C1CC(c2cccc(NS(C)(=O)=O)c2)=NN1S(=O)(=O)c1ccccc1 (configuration not stated) | -3.9 | 9.4 | -3.8 | 0.5 | 30.7*
COc1cccc(N2CCN(C(=O)c3cnn(-c4ccc(C)cc4C)c3C3CCN(C(=O)OC(C)(C)C)CC3)CC2)c1 | -0.9 | 1.1 | -7.5 | -0.6 | -12.9
CCCC(=O)C1=C(O)C(C(=O)OC)C(C)(C)CC1=Nc1ccccc1 (configuration not stated) | -2.8 | 1.3 | -45.7* | -0.5 | -3.7
O=C(Cn1nc(-c2ccccc2)c2c(c1=O)CCCC2)Nc1ccc(F)c(Cl)c1 | -0.5 | 9.1 | 17.6 | 1.5 | -1.4
Cc1ccc(N2CCN(C(=O)c3c(C)oc4nc(C)nc(N5CCCC5)c34)CC2)c(C)c1 | 1.6 | 0.6 | -1.8 | 1.1 | 0.4
CCCNC(=O)c1[nH]c(C)c(C(=O)OCC)c1C | -8.2 | 2.1 | -39.6* | -0.1 | -10.3
O=C(NCCCN1CCN(c2ccccc2)CC1)c1ccc2nc(CCc3ccccc3)oc2c1 | -4.2 | 32.5* | -59.9* | 0.3 | 1.0
CC(=O)Nc1ccc(Nc2nc3ccc(C)cc3n3nnnc23)cc1 | -1.0 | -1.1 | 1.4 | -0.4 | 6.8
CCN1CCN(CCNC(=O)CCc2c(C)c3c(C)nn(-c4ccccc4)c3n(C)c2=O)CC1 | -16.9 | 1.8 | -46.2* | 0.6 | -4.2
CC(=O)c1ccc(N2CCN(C(=O)CCCCn3c(=O)[nH]c4ccccc4c3=O)CC2)cc1 | -5.0 | 5.2 | -32.2* | -0.3 | 1.8
COc1ccc(C)cc1S(=O)(=O)NCCN1CCOCC1 | -9.4 | 5.0 | 8.2 | 1.0 | 39.9*
Cc1cccc(Nc2c3c(nc4ncnn24)CCC3)c1 | -2.4 | 1.3 | -30.0* | -2.5 | 3.9
CCN(CC)S(=O)(=O)c1ccc(NC(=O)[C@H](CSCc2ccccc2)N2Cc3ccccc3C2=O)cc1 | -4.5 | 8.4 | -14.9 | 2.0 | 17.3
COC(=O)c1ccc(-n2nnc(-c3nc(-c4ccc5c(c4)OCO5)no3)c2C)cc1 | 2.0 | 4.1 | 10.6 | 0.5 | 2.5
CCCN1CCN(CCNC(=O)Nc2ccc(OC)cc2OC)CC1 | 2.1 | -0.1 | 3.4 | 0.4 | 6.2
C/C(=N/Nc1ccnc2cc(Cl)ccc12)c1ccc(N)cc1 | -8.0 | 11.5 | -41.9* | -0.8 | -3.0
